In the supplement of paper PMC13380429:

Test system: Vero E6 infected with SARS-CoV-2
Experiment: inhibition of SARS-CoV-2 cytopathic effect; higher = more antiviral protection, active = above 15
Conditions: 48 h

Measured: inhibition of SARS-CoV-2 cytopathic effect

Nc1c(-c2cccc(C(F)(F)F)c2)nsc1C(=O)O [amflutizole]
inactive: 1 nM -1.13% | 8.33 nM 0.29% | 100 nM -1.28% | 833.33 nM 0.87% | 10000 nM 1.39%

NCCc1c[nH]cn1 [histamine]
inactive: 1 nM -0.66% | 8.33 nM 1.36% | 100 nM 0.17% | 833.33 nM 1.23% | 10000 nM 1%

CC(=O)NS(=O)(=O)c1ccc(NC(=O)c2ccccc2C(=O)O)cc1 [phthalylsulfacetamide]
inactive: 1 nM -0.71% | 8.33 nM -1.43% | 100 nM -0.27% | 833.33 nM 0.53% | 10000 nM -0.38%

O=C(O)C1=CO[C@@H](O[C@@H]2O[C@H](CO)[C@@H](O)[C@H](O)[C@H]2O)[C@@H]2C(CO)=CC[C@H]12 [Geniposidic acid]
inactive: 1 nM -0.41% | 8.33 nM 3.01% | 100 nM 0.36% | 833.33 nM -1.23% | 10000 nM 1.07%

NC(=O)N/N=C/c1ccc([N+](=O)[O-])o1 [nitrofurazone]
inactive: 1 nM 0.32% | 8.33 nM 0.46% | 100 nM -1.2% | 833.33 nM -0.04% | 10000 nM 0.07%

C[C@]12COC(=O)C[C@@H]1CC[C@@H]1[C@@H]2CC[C@@]2(C)[C@H]1CC[C@]2(C)O [Oxandrolone]
inactive: 1 nM 1.55% | 8.33 nM 0.57% | 100 nM -0.27% | 833.33 nM -0.56% | 10000 nM 0.44%

CCNC(=O)[C@H]1O[C@@H](n2cnc3c(N)ncnc32)[C@H](O)[C@@H]1O
inactive: 1 nM 3.12% | 8.33 nM 1.83% | 100 nM -2.78% | 833.33 nM -3.3% | 10000 nM -1.61%

O=C1c2ccccc2C(=O)c2ccccc21 [anthraquinone]
inactive: 1 nM -2.37% | 8.33 nM -0.48% | 100 nM -1.17% | 833.33 nM 1.54% | 10000 nM 0.18%

CC(C)(C)c1ccc(C(=O)Nc2cn3cc(-n4ccnc4)ccc3n2)cc1
inactive: 1 nM 2.98% | 8.33 nM 0.55% | 100 nM 2.27% | 833.33 nM 2.13% | 10000 nM -0.45%

O=c1oc2cc(O)ccc2s1 [tioxolone]
inactive: 1 nM 1.22% | 8.33 nM -2.55% | 100 nM -0.43% | 833.33 nM -1.44% | 10000 nM -1.5%

CC(C)CCC[C@@H](C)[C@H]1CC[C@H]2[C@@H]3CCC4=CC(=NO)CC[C@]4(C)[C@H]3CC[C@]12C [olesoxime]
inactive: 1 nM -0.01% | 8.33 nM 0.28% | 100 nM -0.33% | 833.33 nM -0.32% | 10000 nM 3.9%

N[C@]1(C(=O)O)CC[C@@H](C(=O)O)C1
inactive: 1 nM 1.21% | 8.33 nM 2.87% | 100 nM 0.81% | 833.33 nM 1.58% | 10000 nM 1.7%

Cc1n[nH]c2ccc(-c3cncc(OC[C@@H](N)Cc4ccccc4)c3)cc12
inactive: 1 nM 1.18% | 8.33 nM 0.14% | 100 nM 4.58% | 833.33 nM 4.63% | 10000 nM -13.2%

CCC(=O)N1CCN(c2ccc(-n3c(=O)ccc4cnc5ccc(-c6cnc7ccccc7c6)cc5c43)cc2C(F)(F)F)CC1 [torin-1]
inactive: 1 nM 1.59% | 8.33 nM -1.08% | 100 nM 0.88% | 833.33 nM -0.28% | 10000 nM -0.2%

CCCCC(=O)O[C@]1(C(=O)CO)[C@@H](C)C[C@H]2[C@@H]3CCC4=CC(=O)C=C[C@]4(C)[C@@]3(F)[C@@H](O)C[C@@]21C
inactive: 1 nM -3% | 8.33 nM -2.7% | 100 nM -2.96% | 833.33 nM -2.78% | 10000 nM -4.48%

Cc1nc2c(c(=O)[nH]1)CSCC2
inactive: 1 nM 1.12% | 8.33 nM -1.82% | 100 nM 0.46% | 833.33 nM 0.11% | 10000 nM 4.1%

Cc1c(C(=O)NCCCO)cnn1-c1nc(-c2cccc(C(F)(F)F)c2)cs1
inactive: 1 nM 2.55% | 8.33 nM 3.83% | 100 nM 3.4% | 833.33 nM 5.36% | 10000 nM -0.86%

Cc1ccnc2c1CCCC2C(N)=S (stereo not given) [isotiquimide]
inactive: 1 nM 2.13% | 8.33 nM 1.38% | 100 nM 1.08% | 833.33 nM 1.85% | 10000 nM 2.59%

O=c1oc(-c2ccc(C(F)(F)F)cc2)nn1Cc1cc(Cl)ccc1O
inactive: 1 nM -2.43% | 8.33 nM -1.09% | 100 nM 3.13% | 833.33 nM 3.7% | 10000 nM 13.8%

CS(=O)(=O)Nc1ccc2oc3c(OC(F)F)ccc(C(=O)Nc4c(Cl)cncc4Cl)c3c2c1 [oglemilast]
inactive: 1 nM -1% | 8.33 nM 0.83% | 100 nM 1.63% | 833.33 nM 0.94% | 10000 nM 1.89%

C=CCN1CC[C@]23c4c5ccc(O)c4O[C@H]2/C(=N/NC(=O)c2ccccc2)CC[C@@]3(O)[C@H]1C5 [naloxone-benzoylhydrazone]
inactive: 1 nM -0.04% | 8.33 nM 0.97% | 100 nM 0.75% | 833.33 nM 5.45% | 10000 nM 0.69%

CCNC(=O)c1n[nH]c(-c2cc(Cl)c(O)cc2O)c1-c1ccc(OC)cc1
inactive: 1 nM -4.03% | 8.33 nM -4.15% | 100 nM -2.27% | 833.33 nM -3.38% | 10000 nM -0.29%

CNCc1ccc(-c2cc(-c3nc(-c4ccc(S(=O)(=O)C(C)C)cc4)cnc3N)on2)cc1
inactive: 1 nM 0.45% | 8.33 nM 3.25% | 100 nM 1.09%
active: 833.33 nM 24.5% | 10000 nM 25.2%

CC(C)COc1ccc(CNC(=O)N(Cc2ccc(F)cc2)C2CCN(C)CC2)cc1 [pimavanserin]
inactive: 1 nM -1.81% | 8.33 nM -0.8% | 100 nM 0.2% | 833.33 nM -0.47%
active: 10000 nM 24%

CC(=O)O[C@]1(C(C)=O)CC[C@H]2[C@@H]3C[C@H](C)C4=CC(=O)C=C[C@]4(C)[C@@]3(F)[C@@H](O)C[C@@]21C [fluorometholone-acetate]
inactive: 1 nM 0.25% | 8.33 nM 0.86% | 100 nM -0.18% | 833.33 nM 0.37% | 10000 nM -0.24%

CS(=O)(=O)N(Cc1ccco1)C[C@@H](O)Cn1c2ccccc2c2ccccc21
inactive: 1 nM 3.16% | 8.33 nM 2.61% | 100 nM -0.72% | 833.33 nM 0.77% | 10000 nM 9.76%

CN(C)CCn1cc(S(=O)(=O)c2cccc(F)c2)c2cccnc21
inactive: 1 nM 5.3% | 8.33 nM 5.65% | 100 nM 1.09% | 833.33 nM -1.84% | 10000 nM -1.97%

CN(c1nccc(=O)[nH]1)C1CCN(c2nc3ccccc3n2Cc2ccc(F)cc2)CC1 [mizolastine]
inactive: 1 nM -1.24% | 8.33 nM -0.74% | 100 nM 0.47% | 833.33 nM 0.93% | 10000 nM -1.33%

CN1CC[C@@H](NC(=O)Nc2ccc(C#N)cc2)C[C@@H]1c1nc2ccccc2[nH]1 [glasdegib]
inactive: 1 nM 2.8% | 8.33 nM 1.32% | 100 nM 1.05% | 833.33 nM -0.41% | 10000 nM 1.71%

O=C1C(O)=C(O)C(=O)C(O)=C1O [tetroquinone]
inactive: 1 nM -0.23% | 8.33 nM 0.57% | 100 nM 1.71% | 833.33 nM -0.73% | 10000 nM -0.73%

Cc1c(-c2ccc(-c3ccccc3F)cc2)nc2ccc(F)cc2c1C(=O)O [brequinar]
inactive: 1 nM 0.47% | 8.33 nM -5.34% | 100 nM -4.42% | 833.33 nM -4.61% | 10000 nM -4.4%

Clc1cccc2c1CN(C1=NCCN1)C2
inactive: 1 nM 1.97% | 8.33 nM 3.31% | 100 nM 3.22% | 833.33 nM 2.65% | 10000 nM -2.32%

CC(=O)OCC(=O)[C@@]12OC(C)(C)O[C@@H]1C[C@H]1[C@@H]3C[C@H](F)C4=CC(=O)C=C[C@]4(C)[C@@]3(F)[C@@H](O)C[C@@]12C [fluocinonide]
inactive: 1 nM 0.75% | 8.33 nM -0.105% | 100 nM 0.48% | 833.33 nM 0.035% | 10000 nM -1.54%

N#CCC(=O)c1ccccc1
inactive: 1 nM 4.1% | 8.33 nM 4.15% | 100 nM 0.67% | 833.33 nM 2.33% | 10000 nM -0.41%

OCCN(CCO)c1nc(N2CCCCC2)c2nc(N(CCO)CCO)nc(N3CCCCC3)c2n1 [dipyridamole]
inactive: 1 nM -0.67% | 8.33 nM 1.83% | 100 nM 0.53% | 833.33 nM 0.2% | 10000 nM 4.52%

Nc1ccc(-c2ccc3ncc4ccc(=O)n(-c5cccc(C(F)(F)F)c5)c4c3c2)cn1 [torin-2]
inactive: 1 nM 0.99% | 8.33 nM -0.26% | 100 nM -2.28% | 833.33 nM -4.78% | 10000 nM -8.11%

OCc1ccc(CO)o1 [2,5-furandimethanol]
inactive: 1 nM -0.97% | 8.33 nM 0.38% | 100 nM 0.27% | 833.33 nM 2.21% | 10000 nM 0.97%

Cc1ccc(S(=O)(=O)n2c(N)nc3ccccc32)cc1
inactive: 1 nM -0.51% | 8.33 nM -0.92% | 100 nM -2.91% | 833.33 nM -2.7% | 10000 nM -0.17%

CC(=O)Nc1cccc(O)c1 [metacetamol]
inactive: 1 nM 1.03% | 8.33 nM 5.41% | 100 nM 3.07% | 833.33 nM 4.81% | 10000 nM 4.76%

CCNC(=O)c1noc(-c2cc(C(C)C)c(O)cc2O)c1-c1ccc(CN2CCOCC2)cc1
inactive: 1 nM 0.97% | 8.33 nM -0.58% | 100 nM -1.84% | 833.33 nM 0.4% | 10000 nM -4.07%
